In PubChem BioAssay (EPA / NIEHS):
Several values for one entry are separate records, joined by “and”; a condition that tells them apart may be missing. Identical values can stand only once. Inconclusive results are not listed. A structure can be active in one record and inactive in another. Activity calls are given as the source filed them. Rule for the calls, unless noted: active = hit-call score of the fitted dose curve at least 0.9, where 1 is the maximum; inactive = score below 0.9.

What was measured:
[1] = read-out: Nuclear factor erythroid 2-related factor 2 (Homo sapiens) (UniProt Q16236); experiment: LTEA_HepaRG_NFE2L2: Life Technologies and Expression Analysis (LTEA) Assay for Nuclear factor erythroid 2-related factor 2 (NFE2L2) Transcription Factor using HepaRG (AID 2283527); details: mRNA level, 48 h; actives raise or lower the signal;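 note: TaqMan qRT-PCR transcript level normalised to ACTB GAPDH and POLR2A housekeeping genes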
How it was run: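 Human liver HepaRG line treated in duplicate for 48 h with an eight-point series topping at 100 uM. Gene expression of NFE2L2 by qRT-PCR, bidirectionally fitted against the vehicle control.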

[2] = read-out: succinate dehydrogenase complex iron sulfur subunit B (SDHB), SDHB (gene 6390); experiment: LTEA_HepaRG_SDHB: Life Technologies and Expression Analysis (LTEA) Assay for succinate dehydrogenase complex iron sulfur subunit B (SDHB) using HepaRG (AID 2283528); details: mRNA level, 48 h; actives raise or lower the signal
How it was run: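 A human HepaRG culture in serum-free induction medium received test chemicals for 48 h over an eight-point range capped at 100 uM. SDHB expression change was quantified by qRT-PCR.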

[3] = read-out: Signal transducer and activator of transcription 3 (Homo sapiens) (UniProt P40763); experiment: LTEA_HepaRG_STAT3: Life Technologies and Expression Analysis (LTEA) Assay for Signal transducer and activator of transcription (STAT3) using HepaRG (AID 2283529); details: mRNA level, 48 h; actives raise or lower the signal
How it was run: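 In this transcriptional endpoint, HepaRG cultures receive test chemicals at up to 100 uM for 48 h, tested in duplicate. STAT3 mRNA is normalized to ACTB, GAPDH and POLR2A.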

[4] = read-out: sulfotransferase 2A1 (SULT2A1), SULT2A1 (gene 6822); experiment: LTEA_HepaRG_SULT2A1: Life Technologies and Expression Analysis (LTEA) Assay for sulfotransferase 2A1 (SULT2A1) using HepaRG (AID 2283531); details: mRNA level, 48 h; actives raise or lower the signal
How it was run: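 Transcript levels of SULT2A1, quantified by qRT-PCR and normalized to three housekeeping genes, serve as the readout. Human HepaRG cultures receive test chemicals for 48 h at up to 100 uM in half-log steps, with 0.5% DMSO vehicle.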

[5] = read-out: Transforming Growth Factor (TGFA), TGFA (gene 7039); experiment: LTEA_HepaRG_TGFA: Life Technologies and Expression Analysis (LTEA) Assay for Transforming Growth Factor (TGFA) using HepaRG (AID 2283532); details: mRNA level, 48 h; actives raise or lower the signal
How it was run: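 Gene expression of TGFA was quantified by qRT-PCR after human HepaRG cells were treated for 48 h with test chemicals (eight concentrations, highest 100 uM, 0.5% DMSO). Activity in either direction was fitted relative to DMSO.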

[6] = read-out: Transforming Growth Factor (TGFB1), TGFB1 (gene 7040); experiment: LTEA_HepaRG_TGFB1: Life Technologies and Expression Analysis (LTEA) Assay for Transforming Growth Factor (TGFB1) Transporter using HepaRG (AID 2283533); details: mRNA level, 48 h; actives raise or lower the signal
How it was run: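 HepaRG, 48 h post-plating, switched to serum-free induction medium; chemicals 100 uM top, half-log, 8 pts, 0.5% DMSO, dup; 48 h exposure; RNA → Fluidigm TaqMan qRT-PCR; norm ACTB/GAPDH/POLR2A; bidirectional fit vs DMSO.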

TIMP1, TIMP1 (gene 7076) = experiment: LTEA_HepaRG_TIMP1: Life Technologies and Expression Analysis (LTEA) Assay for TIMP1 using HepaRG (AID 2283534); details: mRNA level, 48 h; actives raise or lower the signal
How it was run: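 Readout is TIMP1 mRNA level measured by qRT-PCR and normalized to three housekeeping genes. Human HepaRG cells were treated for 48 h in duplicate at eight concentrations up to 100 uM (0.5% DMSO); gain or loss fitted against DMSO.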

[7] = read-out: Tumor necrosis factor receptor 1 (TNFRSF1A), TNFRSF1A (gene 7132); experiment: LTEA_HepaRG_TNFRSF1A: Life Technologies and Expression Analysis (LTEA) Assay for Tumor necrosis factor receptor 1 (TNFRSF1A) using HepaRG (AID 2283535); details: mRNA level, 48 h; actives raise or lower the signal
How it was run: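 Read-out is TNFRSF1A transcript level by TaqMan qRT-PCR, normalized to three housekeeping genes, scored as gain or loss of signal versus 0.5% DMSO. Human HepaRG cells received test chemicals for 48 h at up to 100 uM (half-log series).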

[8] = read-out: Thyroid Hormone Responsive (THRSP), THRSP (gene 7069); experiment: LTEA_HepaRG_THRSP: Life Technologies and Expression Analysis (LTEA) Assay for Thyroid Hormone Responsive (THRSP) using HepaRG (AID 2283536); details: mRNA level, 48 h; actives raise or lower the signal
How it was run: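 Cell model: human HepaRG, approx. 100,000 cells/well, 0.5% DMSO vehicle. Exposure lasts 48 h; phenobarbital 1 mM serves as induction positive control. Gene expression is measured by qRT-PCR against three endogenous control genes.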

[9] = read-out: Cellular tumor antigen p53 (Homo sapiens) (UniProt P04637); experiment: LTEA_HepaRG_TP53: Life Technologies and Expression Analysis (LTEA) Assay for Tumor Protein P53 (TP53) using HepaRG (AID 2283537); details: mRNA level, 48 h; actives raise or lower the signal
How it was run: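 Gain or loss of TP53 mRNA signal is scored relative to 0.5% DMSO after 48 h chemical treatment of HepaRG liver cells, tested in duplicate at eight half-log concentrations up to 100 uM.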

[10] = read-out: UDP glucuronosyltransferase (UGT1A1), UGT1A1 (gene 54658); experiment: LTEA_HepaRG_UGT1A1: Life Technologies and Expression Analysis (LTEA) Assay for UDP glucuronosyltransferase (UGT1A1) using HepaRG (AID 2283538); details: mRNA level, 48 h; actives raise or lower the signal
How it was run: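 HepaRG, 48 h chemical exposure (top 100 uM, half-log 8-pt, 0.5% DMSO vehicle), duplicate wells; qRT-PCR (TaqMan, Fluidigm array) for UGT1A1 mRNA, housekeeping-normalized; bidirectional curve fit vs DMSO baseline.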

[11] = read-out: UDP glucuronosyltransferase (UGT1A6), UGT1A6 (gene 54578); experiment: LTEA_HepaRG_UGT1A6: Life Technologies and Expression Analysis (LTEA) Assay for UDP glucuronosyltransferase (UGT1A6) using HepaRG (AID 2283539); details: mRNA level, 48 h; actives raise or lower the signal
How it was run: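 HepaRG, 48 h post-plating switch to serum-free induction medium; chemical 48 h, 100 uM top, half-log x8, duplicate, 0.5% DMSO. Phenobarbital 1mM induction control. UGT1A6 mRNA by TaqMan qRT-PCR; gain/loss fit vs DMSO.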

[12] = read-out: X-box binding protein 1 (XBP1), XBP1 (gene 7494); experiment: LTEA_HepaRG_XBP1: Life Technologies and Expression Analysis (LTEA) Assay for X-box binding protein 1 (XBP1) using HepaRG (AID 2283540); details: mRNA level, 48 h; actives raise or lower the signal
How it was run: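 Transcript levels of XBP1, measured by qRT-PCR and normalised to three housekeeping genes, were fitted bidirectionally relative to 0.5% DMSO controls. Human HepaRG cells received eight-point half-log dilutions from 100 uM for 48 h.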

[13] = LTEA_HepaRG_LDH_cytotoxicity: Cytotoxicity Assessment in the Life Technologies and Expression Analysis (LTEA) Assay (AID 2283563; active = hit-call score of the fitted dose curve at least 0.9, where 1 is the maximum;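 for AC50: LDH activity released into spent culture medium as a marker of cell death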)
How it was run: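 Cells were thawed and plated for 48 h. Medium was then replaced with serum-free induction medium. Chemicals (8 half-log points, maximum 100 uM, 0.5% DMSO) were added in duplicate for 48 h, after which spent medium was assayed for LDH.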

[14] = ATG_XTT_Cytotoxicity: Cytotoxicity Assessment in the Attagene TRANS-FACTORIAL HepG2 Assay (AID 2283584; active = hit-call score of the fitted dose curve at least 0.9, where 1 is the maximum)
How it was run: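 Cells: human HepG2, transiently transfected with MRTU reporter constructs. Exposure 24 h. Readout: XTT, cell number. Baseline/neg ctrl DMSO; loss-of-signal scored.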

[15] = TOX21_p53_BLA_p3_viability: Viability Assessment in the Tox21 HCT-116 p53 Agonism Beta-lactamase Assay, Phase 3 (AID 2283593; active = hit-call score of the fitted dose curve at least 0.9, where 1 is the maximum;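 note: cells exposed to compound for 16 h before reading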)
How it was run: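 HCT-116 cells (4000/well) rested 5 h at 37C, then got DMSO compounds by pin tool (217-fold dilution) for 16 h at 37C, 5% CO2. After the bla read, CellTiter-Glo was added and luminescence read at 30 min, room temperature.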

[16] = biological target: Cellular tumor antigen p53 (Homo sapiens) (UniProt P04637); experiment: TOX21_p53_BLA_p3_ratio: Tox21 HCT-116 p53 Agonism Beta-lactamase Assay, Ratio, Phase 3 (AID 2283596; active = hit-call score of the fitted dose curve at least 0.9, where 1 is the maximum)
Cellular tumor antigen p53 (Homo sapiens), sequence (P04637 whole entry, looked up): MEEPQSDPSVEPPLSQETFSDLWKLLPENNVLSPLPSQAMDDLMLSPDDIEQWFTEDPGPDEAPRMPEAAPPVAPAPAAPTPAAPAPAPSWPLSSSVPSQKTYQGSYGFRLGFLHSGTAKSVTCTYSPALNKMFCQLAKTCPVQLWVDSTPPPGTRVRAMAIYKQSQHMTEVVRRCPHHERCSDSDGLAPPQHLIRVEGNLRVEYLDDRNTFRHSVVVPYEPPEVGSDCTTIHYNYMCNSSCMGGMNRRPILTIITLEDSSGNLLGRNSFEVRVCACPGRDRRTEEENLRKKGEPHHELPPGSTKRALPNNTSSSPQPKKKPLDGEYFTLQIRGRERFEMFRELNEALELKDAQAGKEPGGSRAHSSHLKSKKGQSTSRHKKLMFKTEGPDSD
How it was run: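 Cells were seeded at 4000/well, rested 5 h at 37C, then dosed with DMSO compound solutions (217-fold dilution) for 16 h. CCF4-AM substrate was loaded for 2 h at room temperature, and the 460/530 nm emission ratio was fitted for gain of signal versus DMSO.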

[17] = TOX21_p53_BLA_p4_viability: Viability Assessment in the Tox21 HCT-116 p53 Agonism Beta-lactamase Assay, Phase 4 (AID 2283597; active = hit-call score of the fitted dose curve at least 0.9, where 1 is the maximum;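 note: hits lower the luminescence signal meaning cytotoxicity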)
How it was run: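 Readout: ATP luminescence (CellTiter-Glo), measured 30 min after reagent addition at RT. The reagent followed a 2 h CCF4-AM incubation, and the cells had been exposed to compound for 16 h at 37C.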

[18] = biological target: Cellular tumor antigen p53 (Homo sapiens) (UniProt P04637); experiment: TOX21_p53_BLA_p2_ratio: Tox21 HCT-116 p53 Agonism Beta-lactamase Assay, Ratio, Phase 2 (AID 2283592; active = hit-call score of the fitted dose curve at least 0.9, where 1 is the maximum)
How it was run: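 Plated HCT116 p53-bla cells (4000/well) received compound after 5 h, then 16 h at 37C/5% CO2. CCF4-AM added, 2 h RT. Ratio of 460 to 530 nm emission taken as the p53 reporter signal.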

Measured: AC50

Nuclear factor erythroid 2-related factor 2 (Homo sapiens), sequence (Q16236 whole entry, looked up): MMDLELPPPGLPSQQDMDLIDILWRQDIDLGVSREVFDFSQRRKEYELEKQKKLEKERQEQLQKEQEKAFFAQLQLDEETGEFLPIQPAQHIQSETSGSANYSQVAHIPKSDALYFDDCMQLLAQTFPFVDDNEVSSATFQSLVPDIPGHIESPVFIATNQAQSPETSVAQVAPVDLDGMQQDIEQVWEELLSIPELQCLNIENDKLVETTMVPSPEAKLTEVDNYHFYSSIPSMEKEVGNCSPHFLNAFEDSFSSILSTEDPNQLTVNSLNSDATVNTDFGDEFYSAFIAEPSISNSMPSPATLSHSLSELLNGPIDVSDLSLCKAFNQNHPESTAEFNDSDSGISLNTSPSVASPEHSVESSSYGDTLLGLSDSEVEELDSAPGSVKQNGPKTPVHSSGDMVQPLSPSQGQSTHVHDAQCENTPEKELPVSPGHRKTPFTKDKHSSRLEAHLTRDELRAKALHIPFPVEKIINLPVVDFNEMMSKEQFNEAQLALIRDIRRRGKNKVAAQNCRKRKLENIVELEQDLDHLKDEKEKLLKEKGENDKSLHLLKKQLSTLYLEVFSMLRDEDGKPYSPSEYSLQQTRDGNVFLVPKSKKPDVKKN
Signal transducer and activator of transcription 3 (Homo sapiens), sequence (P40763 whole entry, looked up): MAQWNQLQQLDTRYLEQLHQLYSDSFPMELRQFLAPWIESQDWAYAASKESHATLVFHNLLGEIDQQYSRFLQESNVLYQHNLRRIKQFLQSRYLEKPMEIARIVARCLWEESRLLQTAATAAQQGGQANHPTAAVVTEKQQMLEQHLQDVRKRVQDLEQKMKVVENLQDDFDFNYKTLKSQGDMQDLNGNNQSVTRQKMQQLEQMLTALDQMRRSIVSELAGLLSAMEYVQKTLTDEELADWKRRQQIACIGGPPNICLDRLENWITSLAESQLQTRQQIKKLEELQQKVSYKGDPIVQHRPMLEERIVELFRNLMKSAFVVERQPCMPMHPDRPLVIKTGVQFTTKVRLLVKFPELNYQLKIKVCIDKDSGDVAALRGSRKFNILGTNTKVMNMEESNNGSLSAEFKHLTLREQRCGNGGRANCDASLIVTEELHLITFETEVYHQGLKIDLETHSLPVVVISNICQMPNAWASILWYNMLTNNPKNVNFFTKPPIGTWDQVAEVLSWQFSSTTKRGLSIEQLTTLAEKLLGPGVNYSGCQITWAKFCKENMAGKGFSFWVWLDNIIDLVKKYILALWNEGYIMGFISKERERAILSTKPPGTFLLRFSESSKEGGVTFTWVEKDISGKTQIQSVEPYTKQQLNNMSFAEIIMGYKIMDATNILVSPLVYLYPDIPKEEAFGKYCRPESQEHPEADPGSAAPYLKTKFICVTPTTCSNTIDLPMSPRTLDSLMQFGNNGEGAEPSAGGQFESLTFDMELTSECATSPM

N[C@@H](Cc1cc(I)c(Oc2ccc(O)c(I)c2)c(I)c1)C(=O)O
active: [4] 27.1 µM | [6] 63.2 µM | [8] 67.4 µM | [10] 40 µM | [11] 40 µM
not listed: [18]
inactive: all other assays above

CC(C)(c1ccc(O)cc1)c1ccc(O)cc1
active: [2] 0.005 µM | [4] 291 µM | [17] 85.1 µM
inactive: [1] | [2] | [3] | [4] | [5] | [6] | TIMP1, TIMP1 (gene 7076) | [7] | [8] | [9] | [10] | [11] | [12] | [13] | [14] | [15] | [16] | [17]

OB(O)O
not listed: [14] | [15] | [18]
inactive: all other assays above

CSC(=O)c1cccc2nnsc12
not listed: [15] | [18]
inactive: all other assays above

N#CSCSc1nc2ccccc2s1
active: [8] 77.7 µM | [13] 75 µM
not listed: [9] | [15] | [16] | [17] | [18]
inactive: all other assays above

COc1nc(C)nc(NC(=O)NS(=O)(=O)c2ccccc2OCCCl)n1
inactive: [14] | [16] | [17]

CCCN(CCC)C(=O)SCC
not listed: [14] | [18]
inactive: all other assays above

C#CCOC(=O)[C@@H](C)Oc1ccc(Oc2ncc(Cl)cc2F)cc1
active: [10] 20.2 µM
not listed: [14] | [18]
inactive: all other assays above

CCCOC(=O)NCCCN(C)C
not listed: [14] | [17] | [18]
inactive: all other assays above

COC(=O)c1ccc(I)cc1S(=O)(=O)NC(=O)Nc1nc(C)nc(OC)n1
not listed: [3] | [10] | [14] | [16]
inactive: all other assays above

COC(=O)CSc1cc(N=c2sc(=O)n3n2CCCC3)c(F)cc1Cl
active: [10] 41.4 µM
not listed: [14] | [16] | [18]
inactive: all other assays above

O=C(Nc1ccc([N+](=O)[O-])cc1Cl)c1cc(Cl)ccc1O
inactive: [1] | [8] | [9]
active: [2] 2.68 µM | [3] 2.9 µM | [4] 5.12 µM | [5] 1.93 µM | [6] 3.95 µM | TIMP1, TIMP1 (gene 7076) 3.18 µM | [7] 10.1 µM | [10] 3.65 µM | [11] 3.63 µM | [12] 1.97 µM | [13] 4.38 µM | [15] 159 nM and 156 nM | [16] 299 nM and 230 nM | [17] 235 nM and 92 nM

CCOC(=O)C(C)Oc1ccc(Oc2nc3ccc(Cl)cc3o2)cc1 (stereo not drawn)
not listed: [14] | [16] | [17] | [18]
inactive: all other assays above

CCSC(=O)N(CC(C)C)CC(C)C
not listed: [14] | [15] | [18]
inactive: all other assays above
